PubChem BioAssay (NCI)
“And” between values parts separate entries of the source, which are not always exact repeats. Equal values may be shown once. This is part of a sample that, as a whole, favours compounds with a hit. Of some 83,000 tested, about 20% had one in any assay.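 The endpoint reported here, percent growth, reads 100 for growth as untreated, 0 for no net growth and -100 for all cells dead.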 Values without a mark were called inactive. The source made the active and inactive calls. Rule for the calls: active = growth percent below 10; inactive = the rest.

Test system: HL-60(TB) leukemia
Experiment: NCI-60 one-dose screen, 48 h (100 = growth as untreated, 0 = no growth, -100 = all killed)
Conditions: 10 µM unless noted

Row | Structure (SMILES) | growth
1 | N=C(N=C(N)N)N1CCOCC1 | 100% and 99.1%
2 | Nc1ccc(S(=O)(=O)Nc2ncccn2)cc1 | 105%
3 | Cc1ccc(NC(=S)NNC(=S)NNc2ccccc2)cc1C | 20.4%
4 | Cc1ccc2sc3c(NCCCNCCO)nc4ccccc4c3c(=O)c2c1 | -0.607% (active)
5 | Cc1nc2nc(C(F)(F)F)[nH]c2nc1C | 98.8%
6 | C=C(C)[C@@H]1CC[C@]2(C)[C@H](CC=C3[C@@H]4[C@@H](C)[C@H](C)CC[C@]4(C(N)=O)CC[C@]32C)[C@@]1(C)CCC#N | -28.7% [100 µM] (active)
7 | Cc1cc(C)nc(NS(=O)(=O)c2ccc(Nc3nc4nc(NCc5ccccc5)nc(-c5ccc(O)cc5)c4c(=O)[nH]3)cc2)n1 | 1.48% (active)
8 | O=C(O)CNC1=C(Cl)C(=O)c2ccccc2C1=O | 122%
9 | Cc1cc(N=Nc2ccc(C)c(N=Nc3cc(C)c(N)cc3N)c2)c(N)cc1N | 99.9% and 82.5%
10 | O=C1CCCN1c1cccc2cccnc12 | 101%
11 | N#CCSc1nnc2n(Cc3ccccc3)c(=O)c3c4c(sc3n12)CCCC4 | 81.7%
12 | Cn1ccc2c(c1=O)C(=O)c1nccc3c1c-2nc1ccccc13 | -67.4% (active)
13 | O=[P@@]1(c2ccccc2)O[C@H](COCc2ccccc2)[C@@H](OCc2ccccc2)[C@H](OCc2ccccc2)[C@H]1NCc1ccccc1 | -25.1% (active)
14 | O=C(Nc1ccc(Br)cc1F)c1cc(F)ccc1O | -19.7% (active)
15 | COc1ccc(/C=C/c2nc(-c3n[nH]c(=O)n3-c3ccccc3)c3ccccc3n2)cc1 | 97.1%
16 | COc1ccc(/C=C/C(=O)c2cc(OC)c(OC)c(OC)c2)cc1OCc1cn(Cc2ccc(F)cc2)nn1 | 69.4%
17 | O=C1c2cccnc2C(=O)c2c1c(C(=O)NCCCN1CCCCC1)c1ccccn21 | -29% (active)
18 | CCCNc1nc(SC)nc(-c2cccc(N)c2)c1C#N | 98.9%
19 | CCN(CC)C(=O)C1CCN(C(=O)c2ccccc2)CC1 | 89.3%
20 | COc1cc2c3c(c4c5ccccc5[nH]c4c2c(OC)c1OC)C(=O)N(CCN1CCOCC1)C3=O | 69%

Row | Structure (SMILES) | growth
21 | COc1cc(NC2CCC(=O)N2c2ccc(Cl)cc2Cl)cc(OC)c1OC (centres undefined) | -3.13% (active)
22 | O=c1[nH]c([C@@H]2CCCN2)nc2c1oc1ccc(Cl)cc12 | 101%
23 | Nc1c(C(=O)Nc2cccc(Cl)c2)sc2nc3c(cc12)C(=O)CCC3 | 33.1%
24 | O=C1C(Cl)=C(NCc2ccco2)C(=O)c2ccccc21 | 85%
25 | CCOC(=O)c1sc2ncnc(Nc3ccc(NC(=O)Nc4ccc(Cl)cc4)cc3)c2c1C | 91.4%
26 | C[C@@H]1[C@H]2[C@H](C=C3[C@@H]4CC[C@H]5Cc6nc7c(nc6C[C@]5(C)[C@H]4C[C@@H](O)[C@@]32C)C[C@@H]2CC[C@H]3C4=C[C@@H]5O[C@@]6(CC[C@](C)(CO)O6)[C@@H](C)[C@@]5(O)[C@@]4(C)[C@H](O)C[C@@H]3[C@@]2(C)C7)O[C@]12CCC(C)(C)O2 | 4.6% (active)
27 | C=CCn1cc(-c2nc3ccccc3s2)c2cc(-c3ccc4c5c(cccc35)C(=O)N(N)C4=O)ccc21 | 103%
28 | CCN(CC)CCOC(=O)c1cccnc1 | 101%
29 | O=C(CCN1CCCC1)Nc1ccc2c(NCc3ccc(F)cc3)c3ccccc3nc2c1 | -47.3% (active)
30 | COc1ccc(/C=C2\COc3ccc(O)cc3C2=O)c(OC)c1OC | 12.7%
31 | CC(=O)c1cccc(OC(=O)c2ccccc2)c1 | 79.9%
32 | CC1(C)CN(Cc2ccccc2)CCN1Cc1ccccc1 | 100%
33 | O=C1NC(=O)C(CC(=O)n2c(-c3ccccc3)nc3ccccc32)C(=O)N1 | 106%
34 | O=C(Nc1ccc(Cl)cc1)Nc1ccc(Cl)c(C(F)(F)F)c1 | -60.8% (active)
35 | O=C(Nc1cccc2ccccc12)NC1CC1 | 108%
36 | COc1ccc(OC)c(-c2nc(SCC(=O)c3ccc(C#N)cc3)[nH]c(=O)c2C#N)c1 | 106%
37 | Cc1[nH]nc2c(=S)[nH]c(=O)[nH]c12 | 89.2%
38 | CC(C)(C)N1CCC1CN (centres undefined) | 125%
39 | COc1cc(NC(C)CCCN)c2nccc(C)c2c1OC (centres undefined) | -3.41% (active)
